Assay results: the supplement of paper PMC8285479
Where a name gives a salt, the structure may show the parent alone. ± gives the standard deviation of the averaged measurements. The full ranking holds about 1,900 compounds; the median of “normalised cell viability (NPI; 0 = phenylarsine oxide control, 1 = DMSO control)” is about 1, and the lowest 2% start at about 0.039. The list comes from a sample in which the lowest values are over-represented; it also holds similar structures and randomly drawn compounds.

Tested on: NCI-H1944
Experiment: normalised cell viability (NPI; 0 = phenylarsine oxide control, 1 = DMSO control) (fraction of DMSO control); NCI-H1944 is a non-small cell lung cancer line; higher = more viable cells (less compound toxicity)
Conditions: 6 days
[1] = glucocorticoid arm: hydrocortisone 2.75 uM co-treatment, compound 1 µM
[2] = glucocorticoid arm: hydrocortisone 2.75 uM co-treatment, compound 5 µM
[3] = glucocorticoid arm: hydrocortisone 2.75 uM pre-treated 2 days and continued, compound 1 µM
[4] = glucocorticoid arm: hydrocortisone 2.75 uM pre-treated 2 days and continued, compound 5 µM
[5] = glucocorticoid arm: vehicle, compound 1 µM
[6] = glucocorticoid arm: vehicle, compound 5 µM
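Also: CTB read-out in 384-well plates, triplicate wells, NPI normalised per plate against 1 µM phenylarsine oxide (0) and 0.1% DMSO (1) controls.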

`O=C(O)[C@H]1C[C@H](C(=O)O)N1` (relative stereo) [trans-Azetidine-2,4-dicarboxylic acid] gave a normalised cell viability [1] of 1.007 ± 0.0058, a normalised cell viability [2] of 1.007 ± 0.0058 and a normalised cell viability [3] of 1.005 ± 0.0087. The normalised cell viability [4] was 1.01, the normalised cell viability [5] was 0.9843 ± 0.0025 and the normalised cell viability [6] was 0.9883 ± 0.0091.
Molecule `CC(C)(C)c1cnc(CSc2cnc(NC(=O)C3CCNCC3)s2)o1` has a normalised cell viability [1] of 0.0382 ± 0.0034, a normalised cell viability [2] of 0.036 ± 0.0061 and a normalised cell viability [3] of 0.148 ± 0.013. The normalised cell viability [4] was 0.133 ± 0.018, the normalised cell viability [5] was 0.00695 ± 0.0037 and the normalised cell viability [6] was 0.00933 ± 0.00035.
`C=C(C)C(CC=C(C)C)CC12CC(CC=C(C)C)C(C)(C)C(CC=C(C)C)(C(=O)C(=C(O)c3ccc(O)c(O)c3)C1=O)C2=O` (stereo unspecified) [Garcinol] showed a normalised cell viability [1] of 1 ± 0.012, a normalised cell viability [2] of 1.01 ± 0.013 and a normalised cell viability [3] of 0.992 ± 0.014. The normalised cell viability [4] was 0.997 ± 0.027, the normalised cell viability [5] was 1.007 ± 0.0052 and the normalised cell viability [6] was 1.001 ± 0.01.
`O=[N+]([O-])c1ccc(-c2nc(-c3ccc(F)cc3)c(-c3ccncc3)[nH]2)cc1` was tested, and the normalised cell viability [1] was 0.976 ± 0.019, the normalised cell viability [2] was 0.903 ± 0.014 and the normalised cell viability [3] was 0.9707 ± 0.008. For the same molecule, the normalised cell viability [4] was 0.865 ± 0.019, the normalised cell viability [5] was 0.996 ± 0.004 and the normalised cell viability [6] was 0.962 ± 0.051.
`N#C/C(=C/c1ccc(O)c(O)c1)C(=O)NCc1ccccc1` [Tyrphostin AG 490] showed a normalised cell viability [1] of 1.01 ± 0.016, a normalised cell viability [2] of 1.03 ± 0.015 and a normalised cell viability [3] of 0.999 ± 0.028. For the same molecule, the normalised cell viability [4] was 1 ± 0.014, the normalised cell viability [5] was 1.02 ± 0.01 and the normalised cell viability [6] was 1.02 ± 0.01.
Work on `C[C@H](Cc1ccc(O)c(O)c1)[C@@H](C)Cc1ccc(O)c(O)c1` yielded a normalised cell viability [1] of 0.996 ± 0.013, a normalised cell viability [2] of 1.02 ± 0.02 and a normalised cell viability [3] of 0.998 ± 0.013. It also gave a normalised cell viability [4] of 1.04 ± 0.058, a normalised cell viability [5] of 1.013 ± 0.0058 and a normalised cell viability [6] of 1.02 ± 0.011.
In the case of `CO/N=C(\C(=O)N[C@@H]1C(=O)N2C(C(=O)O)=C(CSc3nc(=O)c(O)nn3C)CS[C@H]12)c1csc(N)n1` [Ceftriaxone sodium salt], the normalised cell viability [1] is reported as 0.985 ± 0.0052, the normalised cell viability [2] is reported as 0.995 ± 0.025 and the normalised cell viability [3] is reported as 0.849 ± 0.22. The normalised cell viability [4] was 0.992 ± 0.0057, the normalised cell viability [5] was 0.964 ± 0.0069 and the normalised cell viability [6] was 0.9743 ± 0.006.
With `Oc1ccc2ccccc2c1SSc1c(O)ccc2ccccc12` the normalised cell viability [1] was 1.03 ± 0.01, the normalised cell viability [2] was 1.08 ± 0.021 and the normalised cell viability [3] was 1.017 ± 0.0058. The normalised cell viability [4] was 1.01 ± 0.028, the normalised cell viability [5] was 1.013 ± 0.0058 and the normalised cell viability [6] was 1.04 ± 0.01.
For `CNc1nc(Nc2cnn(C3CCN(C4COC4)CC3F)c2Cl)ncc1C(F)(F)F` (stereo unspecified), the normalised cell viability [1] was 1.02 ± 0.01, the normalised cell viability [2] was 1.05 ± 0.023 and the normalised cell viability [3] was 1.04 ± 0.01. It also gave a normalised cell viability [4] of 1.05 ± 0.01, a normalised cell viability [5] of 1.007 ± 0.0058 and a normalised cell viability [6] of 1.007 ± 0.0058.
Molecule `Cc1[nH]nc2ccc(-c3cncc(OC[C@@H](N)Cc4ccccc4)c3)cc12` has a normalised cell viability [1] of 0.452 ± 0.007, a normalised cell viability [2] of 0.0555 ± 0.0049 and a normalised cell viability [3] of 0.792 ± 0.022. The normalised cell viability [4] was 0.129 ± 0.0089, the normalised cell viability [5] was 0.1 ± 0.012 and the normalised cell viability [6] was 0.0136 ± 0.0021.
With `C#Cc1ccc2c(c1)C(=O)N(C)Cc1c(C(=O)OCCCOC(=O)c3ncn4c3CN(C)C(=O)c3cc(C#C)ccc3-4)ncn1-2` [Xli 093 hydrate] the normalised cell viability [1] was 0.999 ± 0.011, the normalised cell viability [2] was 1.01 ± 0.015 and the normalised cell viability [3] was 1 ± 0.013. The normalised cell viability [4] was 1.01, the normalised cell viability [5] was 0.99 ± 0.01 and the normalised cell viability [6] was 0.9967 ± 0.0015.
For `CCN1CCN(Cc2ccc(-c3cc4c(N[C@H](C)c5ccccc5)ncnc4[nH]3)cc2)CC1`, the normalised cell viability [1] was 0.812 ± 0.041, the normalised cell viability [2] was 0.693 ± 0.043 and the normalised cell viability [3] was 0.885 ± 0.014. It also gave a normalised cell viability [4] of 0.752 ± 0.047, a normalised cell viability [5] of 0.8103 ± 0.0047 and a normalised cell viability [6] of 0.6 ± 0.016.
In the case of `COc1cc(CC(=O)O)ccc1O` [4-Hydroxy-3-methoxyphenylacetic acid], the normalised cell viability [1] is reported as 1.007 ± 0.0058, the normalised cell viability [2] is reported as 1.01 ± 0.014 and the normalised cell viability [3] is reported as 1.01 ± 0.01. For the same molecule, the normalised cell viability [4] was 1.02, the normalised cell viability [5] was 1.01 ± 0.01 and the normalised cell viability [6] was 1.01.
In the case of `COc1cc(OC)c(/C=C/S(=O)(=O)Cc2ccc(OC)c(NCC(=O)O)c2)c(OC)c1`, the normalised cell viability [1] is reported as 0.307 ± 0.021, the normalised cell viability [2] is reported as 0.261 ± 0.026 and the normalised cell viability [3] is reported as 0.572 ± 0.03. It also gave a normalised cell viability [4] of 0.572 ± 0.051, a normalised cell viability [5] of 0.0447 ± 0.0079 and a normalised cell viability [6] of 0.0341 ± 0.0062.
In the case of `Cc1c(F)ccc(C(=O)Nc2cc([N+](=O)[O-])ccc2N2CCN(C)CC2)c1Cl`, the normalised cell viability [1] is reported as 1.03 ± 0.011, the normalised cell viability [2] is reported as 0.987 ± 0.02 and the normalised cell viability [3] is reported as 1.027 ± 0.0058. It also gave a normalised cell viability [4] of 1 ± 0.013, a normalised cell viability [5] of 0.9957 ± 0.0075 and a normalised cell viability [6] of 0.9963 ± 0.0047.
`O=C(O)[C@H]1NCCC[C@H]1C(=O)O` (relative stereo) [cis-Piperidine-2,3-dicarboxylic acid] showed a normalised cell viability [1] of 1 ± 0.016, a normalised cell viability [2] of 1 ± 0.022 and a normalised cell viability [3] of 1 ± 0.018. The normalised cell viability [4] was 0.973 ± 0.0087, the normalised cell viability [5] was 0.987 ± 0.0092 and the normalised cell viability [6] was 0.9887 ± 0.005.
Molecule `CSC(=N)NCCC[C@H](N)C(=O)O` [S-Methyl-L-thiocitrulline acetate] has a normalised cell viability [1] of 1.003 ± 0.0058, a normalised cell viability [2] of 0.984 ± 0.028 and a normalised cell viability [3] of 1.01 ± 0.01. It also gave a normalised cell viability [4] of 0.989 ± 0.018, a normalised cell viability [5] of 0.9847 ± 0.0051 and a normalised cell viability [6] of 0.994 ± 0.014.
Molecule `Nc1ccn([C@@H]2O[C@H](CO)[C@@H](O)C2(F)F)c(=O)n1` [Gemcitabine hydrochloride; Gemcitabine HCl] has a normalised cell viability [1] of 0.202 ± 0.0062, a normalised cell viability [2] of 1.04 ± 0.015 and a normalised cell viability [3] of 0.422 ± 0.044. For the same molecule, the normalised cell viability [4] was 1.03, the normalised cell viability [5] was 0.0536 ± 0.0027 and the normalised cell viability [6] was 1.013 ± 0.0058.
For `Nc1ncn([C@@H]2O[C@H](CO)[C@@H](O)[C@H]2O)c(=O)n1` [Azacitidine], the normalised cell viability [1] was 1.03, the normalised cell viability [2] was 1.11 ± 0.025 and the normalised cell viability [3] was 1 ± 0.037. For the same molecule, the normalised cell viability [4] was 0.952 ± 0.24, the normalised cell viability [5] was 0.976 ± 0.011 and the normalised cell viability [6] was 0.903 ± 0.017.
For `Nc1ncn([C@@H]2O[C@H](CO)[C@@H](O)[C@H]2O)c(=O)n1` [5-azacytidine], the normalised cell viability [1] was 1.006 ± 0.0063, the normalised cell viability [2] was 1.03 and the normalised cell viability [3] was 1.01 ± 0.018. The normalised cell viability [4] was 1.08 ± 0.014, the normalised cell viability [5] was 0.972 ± 0.015 and the normalised cell viability [6] was 0.8937 ± 0.006.
In the case of `Nc1ccn([C@@H]2O[C@H](CO)[C@@H](O)[C@@H]2O)c(=O)n1` [Cytosine-1-beta-D-arabinofuranoside hydrochloride], the normalised cell viability [1] is reported as 0.352 ± 0.026, the normalised cell viability [2] is reported as 0.163 ± 0.022 and the normalised cell viability [3] is reported as 1.03 ± 0.017. It also gave a normalised cell viability [4] of 0.802 ± 0.22, a normalised cell viability [5] of 0.0913 ± 0.011 and a normalised cell viability [6] of 0.0638 ± 0.0066.
With `Nc1ccn([C@@H]2O[C@H](CO)[C@@H](O)[C@@H]2O)c(=O)n1` the normalised cell viability [1] was 0.178 ± 0.001, the normalised cell viability [2] was 0.115 ± 0.0035 and the normalised cell viability [3] was 0.91 ± 0.011. For the same molecule, the normalised cell viability [4] was 0.31 ± 0.04, the normalised cell viability [5] was 0.0325 ± 0.0032 and the normalised cell viability [6] was 0.0276 ± 0.0059.
`Nc1ncn([C@@H]2O[C@H](CO)[C@@H](O)[C@H]2O)c(=O)n1` [Azacitidine; 5-azacytidine] gave a normalised cell viability [1] of 1.04 ± 0.026, a normalised cell viability [2] of 1.11 ± 0.015 and a normalised cell viability [3] of 1.04 ± 0.01. It also gave a normalised cell viability [4] of 1.1 ± 0.021, a normalised cell viability [5] of 0.98 ± 0.017 and a normalised cell viability [6] of 0.766 ± 0.025.
Work on `CN1CCN(C2Cc3ccccc3Sc3ccc(Cl)cc32)CC1` (racemic) [(±)-Octoclothepin maleate] yielded a normalised cell viability [1] of 1.01 ± 0.011, a normalised cell viability [2] of 0.9477 ± 0.0045 and a normalised cell viability [3] of 1.01 ± 0.015. The normalised cell viability [4] was 1.05 ± 0.087, the normalised cell viability [5] was 1 ± 0.0095 and the normalised cell viability [6] was 1 ± 0.011.
Work on `[N-]=[N+]=Nc1ccc(C(=O)CSC[C@H](NC(=O)CC[C@H](N)C(=O)O)C(=O)NCC(=O)O)cc1` [S-(p-Azidophenacyl)glutathione] yielded a normalised cell viability [1] of 1.017 ± 0.0058, a normalised cell viability [2] of 0.814 ± 0.0099 and a normalised cell viability [3] of 0.9947 ± 0.0067. For the same molecule, the normalised cell viability [4] was 1 ± 0.021, the normalised cell viability [5] was 0.988 ± 0.014 and the normalised cell viability [6] was 0.517 ± 0.38.
Work on `COCC[n+]1c2c(n(Cc3cnccn3)c1C)C(=O)c1ccccc1C2=O` yielded a normalised cell viability [1] of 0.00685 ± 0.0014, a normalised cell viability [2] of 0.00188 ± 0.0012 and a normalised cell viability [3] of 0.00552 ± 0.0012. For the same molecule, the normalised cell viability [4] was 0.0024 ± 0.00039, the normalised cell viability [5] was 0.00736 ± 0.00083 and the normalised cell viability [6] was 0.00199 ± 0.00048.
